ANO1 block = TMEM16A chloride channel inhibitors, primary screen, cell-based, HTS. Anoctamin-1 (Mus musculus), Q8BHY3. HEK293 TMEM16A/YFP iodide influx fluorescence, ionomycin. normalized B-score (activity score, 25-100; higher = stronger inhibition) at 10 µM. actives 1.2% (n = 310,000). AID 588511, 2011;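 active = ratio plate-corrected score three or more library SD toward inhibition, starting fluorescence score within five deviations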;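 also: score derived from kinetic fluorescence span divided by baseline fluorescence per well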
RTF Ca sens act = cardiac RTF calcium sensitivity activators, primary screen, biochemical, IANBD-TnC fluorescence, EC20 calcium | Troponin I, cardiac muscle (Homo sapiens) + Troponin T, cardiac muscle (Homo sapiens) + … | actives 0.24% (n = 340,000) | activation, % at 7.2 µM | AID 493008, 2010 | IANBD-labeled TnC RTF fluorescence at EC20 calcium; 0% EC20 calcium, 100% full calcium;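 active = activation above the mean over all tested compounds plus 3 SD, cut at about 30% in these data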;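 also: rise in fluorescence read as greater calcium sensitivity of cardiac thin filaments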
Cardiac RTF inh = cardiac RTF calcium sensitivity inhibitors, primary screen, biochemical, IANBD-TnC fluorescence, EC70 calcium; AID 493244, 2011; actives 0.12% (n = 340,000); inhibition, % at 7.15 µM; Troponin I, cardiac muscle (Homo sapiens) + Troponin T, cardiac muscle (Homo sapiens) + …; IANBD-labeled cardiac RTF, Ca2+ fluorescence;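 active = inhibition above the mean inhibition of all tested compounds plus 3 SD, cut at about 17% in these data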;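 also: assay run at fixed EC70 calcium of 1.6 mM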
CRFR2-BP antag = antagonists of CRF-BP/CRF-R2 complex, primary screen, cell-based, HEK293, calcium dye fluorescence, uHTS. CRF-induced calcium fluorescence. inhibition, % at 11.8 µM. actives 0.59% (n = 350,000). AID 588475, 2011;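 active = inhibition of the ligand-induced calcium signal above about 50% at the single tested concentration, limit read from the data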
CRFBP-R2 agonist = agonists of CRF-BP/CRF-R2 complex, primary screen, cell-based, HEK293, calcium dye fluorescence, uHTS. CRF-binding protein / CRF receptor 2 complex (human). calcium dye fluorescence (FLIPR); percent of saturating CRF peptide response. activation, % at 13.2 µM. actives 0.46% (n = 350,000);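 active = activation of at least 50%, plus an integration ratio under a set limit after plate pattern correction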
TMEM16A act = TMEM16A chloride channel activators or potentiators, primary screen, cell-based, HTS | Anoctamin-1 (Mus musculus), Q8BHY3 | HEK293 TMEM16A/YFP-H148Q/I152L, iodide quench fluorescence; hits give low values | B-score at 10 µM | actives 0.3% (n = 340,000) | AID 623877, 2012;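 active = fluorescence-ratio B-score plate-corrected deviation score at least 3 library SD below zero, with starting fluorescence score within 5 deviations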;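 also: channel opened by trigger with iodide after compound preincubation; score built on the fluorescence ratio of max minus min over baseline; more negative score means more quench and so TMEM16A activation or potentiation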
TMEM16A reconf = TMEM16A chloride channel inhibitors, confirmation, cell-based, re-confirmation; shares compounds with ANO1 block; HEK293 TMEM16A/YFP-H148Q, iodide quench fluorescence; ionomycin added to raise cell calcium; inhibition, % at 10 µM; actives 39% (n = 2,300); AID 652189, 2013;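 active = mean duplicate percent inhibition, scaled so buffer wells are 0 and the reference blocker 100, over three buffer SD above buffer mean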
HEK293 Ca mobil = calcium mobilization in TMEM16A/YFP HEK293 cells, confirmation, counter-screen for TMEM16A inhibitor project | calcium response (% of ionomycin), % at 10 µM | shares compounds with ANO1 block | actives 2% (n = 2,300) | AID 652231, 2013 | Fluo4 calcium mobilization;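 active = duplicate-averaged calcium signal over 20% of the ionomycin maximum, relative to buffer baseline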;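 also: each well's signal is peak minus trough fluorescence divided by its pre-addition baseline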
YFP-HEK293 quench = iodide YFP quench changes in parental YFP-HEK293, counter-screen for TMEM16A inhibitor project, cell-based | shares compounds with ANO1 block | ionomycin | YFP ratio F(max-min)/F0 at 10 µM | 2,300 tested, under 10 active;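 active = yellow fluorescent protein signal ratio exceeding the buffer control mean by over 5 SD of those controls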;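 also: ratio is mean of duplicate wells from kinetic YFP trace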
ClC-1 inh = ClC-1 chloride channel inhibition, selectivity assay for TMEM16A inhibitor project, cell-based, voltage-dependent ClC-1 | shares compounds with ANO1 block | CHO ClC-1-YFP, iodide influx fluorescence quench; iodide control reads 0, buffer control 100 | ratio percent, % at 10 µM | 2,300 tested, under 10 active;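 active = duplicate-mean ratio percent above the mean of iodide-only control wells, which defines zero, plus 5 of their SD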;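 also: higher percent means stronger block of ClC-1 iodide influx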
Each line names hits and unclear results; the compound was inactive in the other large screens (follow-up assays come after a bar, where shown). Sampled rows, rich in hits. Any-hit rate of the full collection: about 2.4%.

CC(C)CCNC(=S)NC1CCCC1	none
CCc1nnc(NC(=O)Cn2nc(-c3ccccc3OC)ccc2=O)s1	none
COc1ccc(C(OC(=O)c2ccco2)C(=O)NC(C)(C)C)cc1OC (configuration not stated)	none (no result: ANO1 block)
COC(=O)c1ccc(C(=O)OC)c(NS(C)(=O)=O)c1	ANO1 block 25 | TMEM16A reconf inactive | HEK293 Ca mobil inactive | YFP-HEK293 quench inactive | ClC-1 inh inactive
CC1=CC(C)(C)N2C(=O)C3(SCC(=O)N3c3ccc(F)cc3)c3cc(C)cc1c32 (configuration not stated)	ANO1 block 100 | TMEM16A reconf 20.0% | HEK293 Ca mobil inactive | YFP-HEK293 quench inactive | ClC-1 inh inactive
CC(=O)Nc1ccc(SCC(=O)Nc2cc(C)on2)cc1	none
CCn1nc(C)cc1C(=O)N1CCCC(C(=O)c2ccc(OC)cc2C)C1 (configuration not stated)	none
CCN(CC)S(=O)(=O)c1ccc(NC(=O)c2ccc(N(C)S(C)(=O)=O)cc2)cc1	ANO1 block 100 | TMEM16A reconf 20% | HEK293 Ca mobil inactive | YFP-HEK293 quench inactive | ClC-1 inh inactive
O=C1CCc2cc(NS(=O)(=O)c3cc(F)ccc3F)cc3c2N1CC3	none
Cc1oc2ccc(OS(C)(=O)=O)cc2c1C(=O)OC(C)C	none
C/C(=N\NC(=S)NCCc1ccccc1)c1ccc(O)cc1O	ANO1 block 25 | TMEM16A reconf 23.0% | HEK293 Ca mobil inactive | YFP-HEK293 quench inactive | ClC-1 inh inactive
C=CCOC(=O)C1=C(C)NC(SCC)=C(C#N)C1c1ccc(Cl)cc1 (configuration not stated)	ANO1 block 100 | TMEM16A reconf 22% | HEK293 Ca mobil inactive | YFP-HEK293 quench inactive | ClC-1 inh inactive
CCCCOc1ccc(Cl)cc1Nc1nc(NCCO)nc(N2CCCC2)n1	none
O=C(Nn1nnnc1Nc1ccccc1)C12CC3CC(CC(C3)C1)C2	ANO1 block 25 | TMEM16A reconf inactive | HEK293 Ca mobil inactive | YFP-HEK293 quench inactive | ClC-1 inh inactive
COc1cc(NS(=O)(=O)c2ccc(C)cc2C)cc(OC)c1OC	ANO1 block 100 | TMEM16A reconf 28.5% | HEK293 Ca mobil inactive | YFP-HEK293 quench inactive | ClC-1 inh inactive
CC(=O)c1ccc(OCC(O)CN2CCN(Cc3ccccc3)CC2)cc1 (configuration not stated)	none
CCc1c(C(=O)Nc2ccc(OC)cc2)[nH]c(C)c1C(C)=O	ANO1 block 25 | TMEM16A reconf inactive | HEK293 Ca mobil inactive | YFP-HEK293 quench inactive | ClC-1 inh inactive
O=C(c1ccccc1)c1ccc(OCC(O)CN2CCN(Cc3ccccc3)CC2)cc1 (configuration not stated)	ANO1 block 100 | TMEM16A reconf inactive | HEK293 Ca mobil inactive | YFP-HEK293 quench inactive | ClC-1 inh inactive
CCN1CCN(CC(O)COC(C)C)CC1 (configuration not stated)	ANO1 block 25 | TMEM16A reconf inactive | HEK293 Ca mobil inactive | YFP-HEK293 quench inactive | ClC-1 inh inactive
CCOc1ncccc1C(=O)Nc1nnc(C2CC2)s1	none
CCCOc1ccccc1C1CC(=O)Nc2cc3c(cc21)OCCO3 (configuration not stated)	ANO1 block 100 | TMEM16A reconf 26% | HEK293 Ca mobil inactive | YFP-HEK293 quench inactive | ClC-1 inh inactive
CCN(CC)S(=O)(=O)c1ccc(C(=O)Nc2cc(C)cc(C)c2)cc1	none
Cc1cccc(S(=O)(=O)C(C#N)c2nc3ccccc3nc2N2CC(C)OC(C)C2)c1 (configuration not stated)	ANO1 block 25 | TMEM16A reconf 18.0% | HEK293 Ca mobil inactive | YFP-HEK293 quench inactive | ClC-1 inh inactive
COc1ccc(OC)c(S(=O)(=O)N2CCC(C(=O)NCc3ccncc3)CC2)c1	none
COc1ccc(C(=O)Nc2nc(-c3cccs3)cs2)cc1	ANO1 block 100 | TMEM16A reconf 23.5% | HEK293 Ca mobil inactive | YFP-HEK293 quench inactive | ClC-1 inh inactive
O=C(Nc1nc(-c2cc(Cl)sc2Cl)cs1)c1ccc(Br)s1	ANO1 block 25 | TMEM16A reconf inactive | HEK293 Ca mobil inactive | YFP-HEK293 quench inactive | ClC-1 inh inactive
Cc1[nH]c(N=Nc2ccccc2)nc1N=Nc1ccccc1	ANO1 block 100 | TMEM16A reconf inactive | HEK293 Ca mobil inactive | YFP-HEK293 quench inactive | ClC-1 inh inactive
c1cnc2ccc3ncccc3c2c1	none
Cc1ccc(CNC(=O)C2CCCN(S(=O)(=O)c3cccc4nonc34)C2)cc1 (configuration not stated)	none
COc1ccc(NC(=O)CN(C)C(=O)c2oc3ccccc3c2C)cc1	none
C=CCOC(=O)C1=C(C)NC(SCC(N)=O)=C(C#N)C1c1ccc(C)cc1 (configuration not stated)	none
COC(=O)C(C)Sc1nc2ccsc2c(=O)n1Cc1ccccc1 (configuration not stated)	none
CN(C)C=Nc1nonc1-c1ccccc1	none
CCN(CC)c1ccc2ccc(=O)oc2c1	none (no result: RTF Ca sens act, Cardiac RTF inh)
Cc1cc(C(=O)CSc2nnc(Cc3ccccc3)o2)c(C)n1Cc1ccc2c(c1)OCO2	none

Bioassay records: PubChem BioAssay, several laboratories
